FLuc inh = blocks purified firefly luciferase enzyme activity; Potency, µM (doses to about 115 µM), usual class: inhibitors; P08659; purified P. pyralis luciferase, luminescence, biochemical; hit rate 2.5% among 76,000; further: nearly all actives have a fitted effect of over 65% in size
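Luminescence read by CCD imager after adding enzyme (10nM final) to wells holding compound, titrated in qHTS. Substrates 10uM each D-luciferin and ATP; buffer 50mM Tris acetate pH 7.5, 10mM Mg acetate, Tween-20, BSA.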
HEK293 tox = kills HEK 293 cells. Potency, µM (series often up to 115 µM), actives largely listed as inhibitors. hit rate 6.6% among 94,000. HEK 293 viability, ATP luminescence (CellTiter-Glo), 48-72 h; further: nearly all actives have a fitted effect of over 60% in size
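CellTiter-Glo luminescence (cellular ATP) was read after 48 or 72 hr of compound exposure at 37 degree Celsius. Cells were HEK 293 plated at 250 cells/well.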
hNpr1 antagonist = antagonists of human natriuretic peptide receptor Npr1 | P16066 | AID 1347048 | hit rate 1.6% among 76,000 | Potency, µM (top dose mostly 46.3 µM), usual class: inhibitors | HEK293 hNpr1 GloSensor cGMP, ANP-stimulated luminescence; calls by dose curve; further: nearly all actives have a fitted effect of over 60% in size
Target sequence (P16066 whole entry, looked up): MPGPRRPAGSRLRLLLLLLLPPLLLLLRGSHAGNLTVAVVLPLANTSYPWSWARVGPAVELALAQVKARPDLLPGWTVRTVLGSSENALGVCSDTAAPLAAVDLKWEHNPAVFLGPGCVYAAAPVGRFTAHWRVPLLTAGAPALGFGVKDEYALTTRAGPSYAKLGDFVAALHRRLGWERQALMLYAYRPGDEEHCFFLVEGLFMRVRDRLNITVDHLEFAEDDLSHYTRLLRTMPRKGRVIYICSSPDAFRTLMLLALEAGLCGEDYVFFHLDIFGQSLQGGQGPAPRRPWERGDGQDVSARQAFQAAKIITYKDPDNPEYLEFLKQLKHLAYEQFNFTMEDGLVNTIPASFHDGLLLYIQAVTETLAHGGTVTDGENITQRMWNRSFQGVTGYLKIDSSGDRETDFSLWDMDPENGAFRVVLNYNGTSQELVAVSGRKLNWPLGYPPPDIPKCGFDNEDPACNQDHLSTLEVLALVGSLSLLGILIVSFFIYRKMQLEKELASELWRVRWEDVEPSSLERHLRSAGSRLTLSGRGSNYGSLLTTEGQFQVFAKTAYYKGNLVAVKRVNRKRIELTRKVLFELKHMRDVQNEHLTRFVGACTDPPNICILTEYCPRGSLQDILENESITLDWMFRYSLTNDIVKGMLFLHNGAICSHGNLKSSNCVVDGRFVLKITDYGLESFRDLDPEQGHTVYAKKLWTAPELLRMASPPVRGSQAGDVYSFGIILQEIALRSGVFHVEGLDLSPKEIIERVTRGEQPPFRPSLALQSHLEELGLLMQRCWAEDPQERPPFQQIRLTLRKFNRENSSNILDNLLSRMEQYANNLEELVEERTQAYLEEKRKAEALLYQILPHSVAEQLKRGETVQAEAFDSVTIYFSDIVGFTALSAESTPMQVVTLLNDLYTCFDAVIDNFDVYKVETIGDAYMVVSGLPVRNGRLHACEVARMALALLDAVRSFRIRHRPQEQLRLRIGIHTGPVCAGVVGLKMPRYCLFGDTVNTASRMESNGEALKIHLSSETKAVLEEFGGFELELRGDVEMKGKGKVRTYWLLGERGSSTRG
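HEK293 cells stably expressing human Npr1 and cGMP GloSensor pGS-40F, loaded 2 h with 2% GloSensor reagent, given compound 30 min at room temperature. Luminescence read before and 20 min after 0.1 nM hNppA.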
3T3 cytotox = kills NIH 3T3 cells; hit rate 4.3% among 94,000; Potency, µM (titrated, usually from 96.7 µM), most hits filed as inhibitors; NIH 3T3 viability, CellTiter-Glo ATP luminescence, 48-72 h; further: nearly all actives have a fitted effect of over 55% in size
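Mouse fibroblast NIH 3T3 cells, 400 per well, received compound via pintool and were incubated for 48 or 72 hr prior to CellTiter-Glo ATP luminescence measurement.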
GPT2 inh = inhibitors of human GPT2 alanine aminotransferase. Q8TD30. Recombinant GPT2, coupled pyruvate oxidase/HRP Amplex Red fluorescence. Potency, µM (top dose mostly 57.7 µM), most hits filed as inhibitors. hit rate 0.25% among 100,000. AID 1671188; further: nearly all actives have a fitted effect of over 60% in size
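Fluorescence read-out: pyruvate from GPT2 turnover coupled to pyruvate oxidase, HRP and Amplex Red (0.2mM ThPP, 0.2U/mL PO and HRP, 50uM Amplex final). Substrates 250uM a-KG, 2mM L-alanine; enzyme 10ng/uL; 30 min RT.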
Each line names hits and unclear results; the compound was inactive in the other large screens; ! = not active in a repeat. Shown are actives, neighbours in structure and some others; about 10% of the full set was active somewhere. Unless noted, the call rests on the fitted dose curve; in most records, active means well fitted curve in the direction sought with a large enough effect; inconclusive means small, poorly fitted or top-dose-only effect, or another doubt; inactive means no such curve, though single readings can be large; an effect the other way counts as inactive or inconclusive.

Cc1ccc(C(=O)N2CCCC(C(=O)N3CCCC(c4nc5ccncc5[nH]4)C3)C2)cc1 (centres undefined)	none (no result: FLuc inh, hNpr1 antagonist)
CN1CC(=O)N(c2ccc(Cl)cc2)Cc2c1ncnc2N1CCC(Cc2ccccc2)CC1	HEK293 tox 31.6µM, 3T3 cytotox inconclusive
COc1cccc(OCc2nc3c(n2Cc2ccccc2)C(=O)N(C)CCN3)c1	HEK293 tox inconclusive
c1cc(-c2noc([C@@H]3Cc4nc[nH]c4CN3CC3CCCCC3)n2)ccn1	HEK293 tox inconclusive, 3T3 cytotox 79µM
O=C1NCc2ccccc2CC12CCCN(CC1=CCCCC1)C2 (centres undefined)	HEK293 tox inconclusive, GPT2 inh inconclusive (no result: FLuc inh, hNpr1 antagonist)
Cc1ccc([S+](=O)([O-])N2CCCC(C(=O)N3CCC(N4CCOC4=O)CC3)C2)cc1 (centres undefined)	HEK293 tox inconclusive (no result: FLuc inh, hNpr1 antagonist)
COc1nc2nc(CCc3ccccc3)n(C)c2cc1-c1cccc(CO)c1	FLuc inh 71µM, HEK293 tox inconclusive, 3T3 cytotox inconclusive
COc1ccccc1CC(=O)N1CCN(c2cc(-c3ccccc3)[nH]n2)CC1	HEK293 tox 22.4µM, 3T3 cytotox inconclusive
COCCCNC(=O)C1CCN(C(=O)c2nnn3c2COC(c2ccc(C)cc2)C3)CC1 (centres undefined)	FLuc inh 39.8µM
Cc1cc(-c2cc3c(cn2)CN(Cc2c[nH]c4ccccc24)CCN3)ccn1	FLuc inh inconclusive, HEK293 tox 112µM, 3T3 cytotox inconclusive
O=C(c1ccc(Cl)nc1)N1CCN(c2nccc(Nc3ccccc3Cl)n2)CC1	HEK293 tox inconclusive, 3T3 cytotox inconclusive (no result: FLuc inh, hNpr1 antagonist)
CNC(=O)c1cc(C2CC2)nc2c1c(C1CCN(C(=O)c3ccccn3)C1)nn2C (centres undefined)	none (no result: FLuc inh, hNpr1 antagonist, GPT2 inh)
O=C(c1cccc2cnccc12)N1CCCC2(C=Cc3ccccc3O2)CC1 (centres undefined)	HEK293 tox 45µM, 3T3 cytotox inconclusive
CC(=O)N1CCC(c2nnc3n2C(C(=O)N2CCCCC2)CC3)CC1 (centres undefined)	none (no result: FLuc inh, hNpr1 antagonist)
COc1ccccc1-c1ccc(CN2CCC(N[S+](=O)([O-])c3c(C)noc3C)C2)cc1 (centres undefined)	HEK293 tox 45µM, 3T3 cytotox inconclusive (no result: FLuc inh, hNpr1 antagonist, GPT2 inh)
COc1ccccc1-c1[nH]nc2ncc(-c3cccnc3OC)nc12	HEK293 tox 10µM, 3T3 cytotox 10µM
O=C(c1ccncc1)N1CC(Oc2ccc(-c3noc(-c4ccccc4)n3)cc2)C1	FLuc inh inconclusive, HEK293 tox inconclusive
COc1cccc(CNC(=O)c2nc3cccnc3n(Cc3ccccc3OC)c2=O)c1	none (no result: FLuc inh, hNpr1 antagonist)
Cc1ccc(-n2nc(C)c([C@@H]3C=C[C@@H](NCc4ccc(N(C)C)cc4)C3)c2C)cc1Cl	FLuc inh 25µM, HEK293 tox 8.9µM, hNpr1 antagonist inconclusive, 3T3 cytotox 7.9µM
CC1CCCCC1Nc1ncnc2c1CN(C1CCCNCC1)C(=O)CN2C (centres undefined)	GPT2 inh inconclusive (no result: FLuc inh, hNpr1 antagonist)
c1ccc2oc([C@H]3CCN(C4CCCCC4)C3)nc2c1	FLuc inh inconclusive, hNpr1 antagonist inconclusive
CS(=O)(=O)c1ccc(O[C@H]2COCCN(Cc3ccc(-c4ccccc4)cc3)C2)cc1	HEK293 tox 25.1µM, hNpr1 antagonist inconclusive, 3T3 cytotox inconclusive
C=CCNC(=O)[C@@H]1CCCN1[C@@H](C(=O)NC)C1CCCCC1	none
CC1(COc2ccc(-c3nc(COc4ccccc4)no3)cn2)CCCNC1 (centres undefined)	FLuc inh 35.5µM, HEK293 tox inconclusive, hNpr1 antagonist inconclusive, 3T3 cytotox inconclusive
COCCn1ccc2c(C3=CCOCC3)nc(-c3cccc(N4CCOCC4)c3)cc21	HEK293 tox inconclusive, 3T3 cytotox 44.7µM
Cn1ncc2c(C(=O)NCc3ccc(F)cc3)cc(-c3ccc(Cl)nc3)nc21	HEK293 tox 39.8µM, 3T3 cytotox inconclusive (no result: FLuc inh, hNpr1 antagonist)
CN1c2cc(C(=O)N3CCN(c4ccc(F)cc4)CC3)ccc2C(=O)N2CCCCCC21 (centres undefined)	HEK293 tox 45µM, 3T3 cytotox inconclusive
CC1CCN(C(=O)c2csc(N3CCN(c4ccc(Cl)cc4)CC3)n2)CC1	HEK293 tox inconclusive, hNpr1 antagonist inconclusive, 3T3 cytotox inconclusive
CC(C)NC(=O)C1CCC(=O)N1C1CCN(C(=O)Cc2ccc(Cl)cc2)CC1 (centres undefined)	none (no result: FLuc inh, hNpr1 antagonist)
c1ccc(CN(Cc2ccccn2)[C@H]2C[C@H]3CCOC[C@@]3(c3ccccc3)C2)cc1	HEK293 tox 50.1µM, 3T3 cytotox inconclusive (no result: FLuc inh, hNpr1 antagonist, GPT2 inh)
COc1ccc(CC(=O)NC2CCCN(Cc3ccc(-c4cc(C)cc(C)c4)cc3)C2)cc1 (centres undefined)	HEK293 tox 22.4µM, 3T3 cytotox 17.8µM (no result: FLuc inh, hNpr1 antagonist)
O=C1COc2ccc(Nc3cccc(F)c3)nc2CN1CCOc1ccccc1	HEK293 tox 89µM, hNpr1 antagonist inconclusive, 3T3 cytotox 89µM
O=C(NC1CCc2ccccc21)C1CCN(C(=O)c2ncn3c2COC(c2ccccc2)C3)CC1 (centres undefined)	FLuc inh 40µM
COc1ccc(CNC(=O)[C@@H](C)C2CC[C@@]3(C)CC[C@H](NC(=O)C4CC4)[C@@H](C)[C@@H]3[C@H]2O)cc1 (some centres undefined)	HEK293 tox inconclusive, GPT2 inh inconclusive
CN1CC[C@H](c2nc3ccccc3[nH]2)C1	3T3 cytotox inconclusive
O=C(NCCNC(=O)c1ccc(-c2cccc(C(F)(F)F)c2)cc1)Nc1ccc(Cl)cc1	none (no result: FLuc inh, hNpr1 antagonist, GPT2 inh)
CC1=C(C(=O)N(C)C)C(c2ccc(Cl)cc2)N2C(CC(=O)NCC3CCCO3)=CSC2=N1 (centres undefined)	none
COC(=O)[C@@H]1Cc2ncn(Cc3ccc(OC)cc3)c2CN1CCCc1ccccc1	HEK293 tox inconclusive, 3T3 cytotox inconclusive
COc1ccccc1-c1ccc(NCC2CCCN(C(=O)C3CC3)C2)nn1 (centres undefined)	FLuc inh inconclusive
O=C(c1cc(Cl)ccc1F)N1CCN(c2cc(-c3ccccc3)[nH]n2)CC1	HEK293 tox inconclusive, 3T3 cytotox inconclusive
NC1(C(=O)NCc2nc(-c3cccc(F)c3)c(-c3ccccn3)[nH]2)CCC1	GPT2 inh inconclusive
CC(=O)N(C)Cc1ccc(F)cc1	none
Cc1ccc(C)c(C(=O)N[C@@H]2CN(Cc3ccccn3)C[C@H]2CN(C)C)c1	HEK293 tox 79.4µM
Cc1ccc(C2NC(=O)N(CC(=O)Nc3ccc4c(c3)OCCO4)C3=C2C(=O)OC3)cc1 (centres undefined)	HEK293 tox inconclusive
Cc1nc(-c2cccc(Cl)c2)n(CC(=O)Nc2ccc3c(c2)OCO3)c(=O)c1CCO	HEK293 tox 39.8µM, 3T3 cytotox inconclusive
Cn1ncc2c(C(=O)NCCc3ccccc3)cc(-c3ccc(C(F)(F)F)cc3)nc21	none (no result: FLuc inh, hNpr1 antagonist, GPT2 inh)
O=C(NC1CCN(c2cc(-c3ccc(F)cc3)[nH]n2)C1)c1c[nH]c2ccccc12 (centres undefined)	HEK293 tox 39.8µM, 3T3 cytotox 31.6µM, GPT2 inh inconclusive
CC1(C)OC2=C(C(=O)c3ccccc3C2=O)[C@H](NCc2ccccc2)[C@H]1O	GPT2 inh 13.7µM (no result: FLuc inh, HEK293 tox, hNpr1 antagonist, 3T3 cytotox)
COc1ccc(Cl)cc1C(=O)N1CCC(Oc2nccnc2N(C)C)C1 (centres undefined)	FLuc inh inconclusive, HEK293 tox inconclusive
COc1ccc(CNC(=O)C2CCCN2c2nccc(Nc3ccc(C)cc3)n2)cc1 (centres undefined)	HEK293 tox inconclusive, 3T3 cytotox inconclusive (no result: FLuc inh, hNpr1 antagonist)
